This experiment relates to Plasmodium berghei. Briefly: Screen against P. berghei liver stage (PbLuc), transformed with Luciferase, at 2uM. In kind it is functional, HepG2. To be noted: tested at 2 uM.

“And” between values parts separate entries of the source, which are not always exact repeats. Equal entries are not always repeated. Out of some 68,000 compounds screened, about 2,700 (4%) showed an effect of 50% or more. The sample as a whole holds a higher share of strong results than the screen did.

The text below walks through data of ChEMBL document CHEMBL4513216, “Probing the Open Global Health Chemical Diversity Library for Multistage-Active Starting Points for Next-Generation Antimalarials” (ACS Infect Dis, 2020).

For the compound `CCc1c(C)nn2c(O)cc(C3CCN(C(=O)c4ccccn4)C3)nc12` (centres undefined), the INHIBITION (2 µM) was -16.2% and -18.64%.

`c1cnc(-c2noc(C3CN(Cc4ccsc4)C3)n2)cn1`: the INHIBITION was 5.39%. The same measure, in the same setting: as for `CC(C)c1nccn1C1CCCN(C(=O)c2ccsc2)C1` (centres undefined), the figure is -12.41%; as for `Cc1cnc(NC(=O)c2ccc(-n3ncc(C#N)c3N)cc2)s1`, -50.69%. The same measure, in the same setting: as for `O=C(N[C@]12CC1CN(C(=O)c1ccco1)C2)c1cccc(F)c1` (some centres undefined), the figure is 52.36%; as for `CCOCc1cncc2c1CCN(S(=O)(=O)c1ccc(C)cc1)C2`, 70.13%; as for `CCOC1CCC2(CCN(C(=O)c3csnn3)CC2)c2ccccc21` (centres undefined), 30.15%. On the same count and under the same terms, as for `O=C(c1cccc(F)c1)N1CC[C@H]2[C@H]1CCN2CC1CCOCC1`, the figure is 13.04%.

Regarding `O=C(NCc1cccnc1)c1cn(CCc2ccccc2)nn1`, the INHIBITION is 17.19%.

Consider `Cc1cc(C2CCCN2C(=O)Cn2c(C)cc(=O)c3ccccc32)on1` (centres undefined), for which the INHIBITION was determined as 64.83%. Same read-out and setting: the same measure for `c1c(CN2CCCCC2)nc2n1CCNC2`: 60%.

Take `O=C(C1CC1)N1Cc2[nH]nc(COCc3cccnc3)c2C1`: the INHIBITION was -14.61%. The same measure, in the same setting: the same measure for `CC(=O)N1CCN(c2ccc3ccc(C(=O)NC4CCCC4)cn23)CC1`: -7.41%; for `CC(C(=O)Nc1ccnn1C(C)C)N1CCN(Cc2ccccc2)CC1` (centres undefined): 47.68%; for `CCCNC(=O)NC(=O)CN1C=Nc2ccccc2S1(=O)=O`: -35.65%.

On to `Cn1cc(I)c(C(=O)NCCCn2cc(Br)cn2)n1`, for which the INHIBITION was -6.71%.

As for `CCc1nnc2ccc(N3CCN(S(=O)(=O)c4ccc(Cl)s4)CC3)nn12`, the INHIBITION is 52.31%.

In the case of `CC(=O)NCCCSC1CCCN(c2ccccc2F)C1=O` (centres undefined), the INHIBITION is 9.13%.

For the compound `COc1ccccc1Oc1ncccc1CNC(=O)[C@@H](N)CCO`, the INHIBITION is recorded as 10.91%. On the same count and under the same terms, the same measure for `Cc1ccc(S(=O)(=O)Nc2ccc(-n3nnn(C)c3=O)cc2)cc1`: -2.66%. `CNC(=O)C1(C)CCCN1Cc1cnn(C)c1C` (centres undefined): the INHIBITION stood at 18.15%. Consider `COc1cccc(NC(=O)NCC(Cc2cnn(C)c2)C(N)=O)c1` (centres undefined), for which the INHIBITION was found to be 55.25%. The same measure, in the same setting: the same measure for `Cc1occc1C(=O)N1Cc2nccn2CC(CN2CCOCC2)C1` (centres undefined): 25.86%; for `COc1cc(C2c3c(n[nH]c3C)N=C3COC(=O)C32)cc(Br)c1O` (centres undefined): 37.18%. The same measure, in the same setting: as for `COC[C@]1(O)CCN(Cc2ccc(N(C)C)nc2)CC1(C)C`, the figure is 32.21%; as for `CC(Cc1ccc2c(c1)OCO2)c1cn(CCc2c[nH]cn2)nn1` (centres undefined), 46.58%. For the compound `c1cc(CN2CCCCC2c2ccc(Nc3cnccn3)nc2)ccn1` (centres undefined), the INHIBITION was 42.53%.

With `Cc1ncsc1COC(=O)c1cccc2c1OCCO2`, the INHIBITION was 38.1%. On the same count and under the same terms, the same measure for `CNC(=O)c1cccnc1NCc1ccc(-n2cccn2)cc1`: -6.98%. The same measure, in the same setting: as for `O=C(c1cccc(NCCO)c1)N1CCOCC1`, the figure is 10.74%; as for `CN(C)CCN1CCC2(CCN(C(=O)c3cccnc3)CC2)C1=O`, 6.66%.

As to `CCC(C)NC(=O)CCc1ccc(OCC(F)(F)F)c(OC)c1` (centres undefined), the INHIBITION turned out to be 51.94%. Same read-out and setting: the same measure for `Cc1cc(N2CCCC(c3nncn3C3CC3)C2)ncn1` (centres undefined): -23.49%; for `Cc1cccc(CN2CCC3(CCCN(C(=O)N(C)C)C3)C2=O)n1` (centres undefined): 51.81%. Take `NC(=O)C1CN(C(=O)Nc2cc(Cl)cc(Cl)c2)CCO1` (centres undefined): the INHIBITION is on record as 80.56%. As for `Cc1ccc(Nc2cc(N3CCN(S(C)(=O)=O)CC3)nc(C)n2)cc1`, the INHIBITION came out at 51.2%.

Regarding `N#CCCN(CCC#N)C(=O)c1ccc(OCC2CC2)cc1`, the INHIBITION was found to be 5.98%. On the same count and under the same terms, as for `Fc1ccc(F)c(CN2CCC(c3cc4ncccc4cn3)CC2)c1`, the figure is -20.28%; as for `COCCN1C[C@@H]2CC[C@H]1CN(Cc1nc3ccccc3n1C)C2`, 20.14%. As to `O=C(c1ccccc1OCC1CC1)N1CCCC1Cn1cccn1` (centres undefined), the INHIBITION worked out at -12.5%. For the compound `Cc1ccc(-n2ncc3c2CCCC3N)cc1C` (centres undefined), the INHIBITION is listed as -13.35%. As to `Cc1nnc2n1CCN(Cc1c(Cl)ccc3cccnc13)C2`, the INHIBITION worked out at 5.28%.

Take `O=C(Nc1ccc(F)cc1)C(c1ccccc1)N1CCOCC1` (centres undefined): the INHIBITION came out at 71.1%. Same read-out and setting: the same measure for `Cc1cnc(N2CCc3cc(C(=O)O)c(N(C)C)nc3CC2)nc1`: -1.81%. As to `COc1ccccc1CC(=O)N1CCC(NCc2ccncc2)CC1`, the INHIBITION is on record as 44.71%. Regarding `O=C(CCS(=O)(=O)C1CCCC1)NCc1ccccc1Cn1cncn1`, the INHIBITION was found to be 31.57%. For `NC(=O)c1cc(C2CCCN(Cc3ccc4c(c3)OCCO4)C2)n[nH]1` (centres undefined), the INHIBITION turned out to be -16.03%. On the same count and under the same terms, as for `NC(=O)C1CCN(CC(=O)N(Cc2ccccc2)Cc2nccs2)CC1`, the figure is 26.93%; as for `NC1CC(C(F)(F)F)=NC=C1c1ccc(Cl)cc1` (centres undefined), -19.36%. `O=C1NCCCCC1NS(=O)(=O)N1CCCCCC1` (centres undefined): the INHIBITION was determined as -4.89%. Consider `CCn1cc(-c2cc(-c3cc(CN(C)C)cs3)nc(N)c2C#N)c(C)n1`, for which the INHIBITION is recorded as 42.48%. The same measure, in the same setting: the same measure for `COc1cc(N2CCC3(CCCN(C(=O)c4cccnc4)C3)C2)ncn1` (centres undefined): -15.29%. As for `CCCC(NC(=O)c1cc(C2CC2)[nH]n1)c1nnc2ccccn12` (centres undefined), the INHIBITION is recorded as 19.42%. For the compound `O=c1[nH]nc(C2CC2)n1-c1cccc(Cl)c1`, the INHIBITION worked out at -21.72%.
